The values that follow come from the supplement of paper PMC11732987, “Enantioselective OTUD7B fragment discovery through chemoproteomics screening and high-throughput optimisation” (Communications Chemistry, 2025).

Molecules are shown by their SMILES. Values without a mark were called inactive.

What all share (assay): log2 ratio of Biotin-Ahx-Ub-VS probe labelling (fragment/DMSO); higher = less target engagement (more negative = stronger competition), active = hit call of the paper (q ≤ 0.05, log2 ratio ≤ -1)
Holding throughout (conditions): compound concentration: 200 uM; treatment time: 3 h

The target of one test is T1, OTUD6B (UniProt Q8N6M0).
T1 sequence (whole entry): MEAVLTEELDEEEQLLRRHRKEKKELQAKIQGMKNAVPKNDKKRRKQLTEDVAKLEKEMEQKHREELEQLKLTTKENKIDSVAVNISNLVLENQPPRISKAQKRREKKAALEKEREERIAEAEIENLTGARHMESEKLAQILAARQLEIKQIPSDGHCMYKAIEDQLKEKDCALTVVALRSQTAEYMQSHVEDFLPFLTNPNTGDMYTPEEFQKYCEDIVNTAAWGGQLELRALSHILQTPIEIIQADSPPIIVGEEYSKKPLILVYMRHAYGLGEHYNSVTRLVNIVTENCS
The procedure, abridged: (§1)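 HEK293T lysate, 495 µg per sample in Tris/CHAPS/IGEPAL buffer with protease inhibitors, was treated in triplicate with fragment at 200 µM or vehicle for 3 h and then with Biotin-Ahx-Ub-VS at 0.5 µM final for 1 h. Labelled DUBs were NeutrAvidin-enriched, digested with LysC and trypsin, and run by diaPASEF LC-MS/MS. Spectronaut label-free quantities were global-median-normalised, and values are average log2 fragment/vehicle ratios by unpaired t-test on proteins with ≥2 unique peptides.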

The target of a further test is T2, OTUD7B (UniProt Q6GQQ9).
T2 sequence (whole entry): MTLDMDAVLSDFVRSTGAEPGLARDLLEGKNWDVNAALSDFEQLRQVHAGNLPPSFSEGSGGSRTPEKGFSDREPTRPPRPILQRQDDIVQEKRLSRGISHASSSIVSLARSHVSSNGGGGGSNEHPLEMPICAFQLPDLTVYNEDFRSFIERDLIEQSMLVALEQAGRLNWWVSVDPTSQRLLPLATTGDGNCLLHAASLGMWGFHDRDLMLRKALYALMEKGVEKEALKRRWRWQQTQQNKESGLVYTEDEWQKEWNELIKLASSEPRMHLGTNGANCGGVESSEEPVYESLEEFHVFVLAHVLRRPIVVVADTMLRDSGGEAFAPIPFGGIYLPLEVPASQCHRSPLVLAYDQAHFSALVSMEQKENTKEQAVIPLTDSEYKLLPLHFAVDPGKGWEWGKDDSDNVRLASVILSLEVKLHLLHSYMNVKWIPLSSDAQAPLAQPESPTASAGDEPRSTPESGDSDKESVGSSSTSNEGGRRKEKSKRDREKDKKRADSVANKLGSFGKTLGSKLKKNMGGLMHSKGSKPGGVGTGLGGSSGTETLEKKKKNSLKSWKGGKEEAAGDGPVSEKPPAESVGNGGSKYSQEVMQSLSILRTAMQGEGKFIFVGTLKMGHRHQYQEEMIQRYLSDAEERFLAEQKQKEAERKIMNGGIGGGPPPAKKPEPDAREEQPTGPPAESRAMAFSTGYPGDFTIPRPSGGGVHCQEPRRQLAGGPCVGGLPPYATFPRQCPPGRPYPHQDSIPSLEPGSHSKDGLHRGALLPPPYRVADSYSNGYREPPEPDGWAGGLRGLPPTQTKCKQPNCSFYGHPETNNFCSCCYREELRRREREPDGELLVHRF
The method in brief:
as §1

Another test concerns the target PRPF8 (UniProt Q6P2Q9). The procedure, abridged:
as §1

The target in a further test is T3, PSMD7 (UniProt P51665).
T3 sequence (whole entry): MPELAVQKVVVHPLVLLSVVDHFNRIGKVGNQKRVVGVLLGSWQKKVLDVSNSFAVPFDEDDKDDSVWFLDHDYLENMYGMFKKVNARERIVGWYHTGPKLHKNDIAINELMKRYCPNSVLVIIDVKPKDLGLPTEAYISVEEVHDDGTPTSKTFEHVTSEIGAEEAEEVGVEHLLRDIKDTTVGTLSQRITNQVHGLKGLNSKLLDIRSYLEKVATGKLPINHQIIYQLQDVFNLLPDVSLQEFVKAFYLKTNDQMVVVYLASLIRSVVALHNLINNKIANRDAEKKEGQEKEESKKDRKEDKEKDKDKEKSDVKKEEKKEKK
The procedure, abridged: as §1

For another test, the target named is UCHL1 (UniProt P09936). The procedure, abridged: as §1
The next test concerns the target T4, UCHL3 (UniProt P15374).
T4 sequence (whole entry): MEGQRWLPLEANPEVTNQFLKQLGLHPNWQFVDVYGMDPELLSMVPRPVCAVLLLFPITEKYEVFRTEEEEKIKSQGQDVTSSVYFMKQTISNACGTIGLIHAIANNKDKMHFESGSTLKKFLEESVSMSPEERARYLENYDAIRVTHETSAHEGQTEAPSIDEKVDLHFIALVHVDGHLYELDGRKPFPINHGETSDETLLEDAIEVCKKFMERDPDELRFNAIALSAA
The method in brief:
as §1

A further test deals with T5, UCHL5 (UniProt Q9Y5K5).
T5 sequence (whole entry): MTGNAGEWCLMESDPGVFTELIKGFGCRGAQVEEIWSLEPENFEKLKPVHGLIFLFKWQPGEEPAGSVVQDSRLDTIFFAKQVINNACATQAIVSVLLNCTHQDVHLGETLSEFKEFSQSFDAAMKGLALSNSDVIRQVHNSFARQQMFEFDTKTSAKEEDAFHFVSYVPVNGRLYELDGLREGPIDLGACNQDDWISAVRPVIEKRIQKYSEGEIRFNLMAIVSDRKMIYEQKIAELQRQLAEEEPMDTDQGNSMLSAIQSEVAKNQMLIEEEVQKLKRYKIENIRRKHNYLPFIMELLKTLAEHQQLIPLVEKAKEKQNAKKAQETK
The procedure, abridged:
as §1

The next test addresses USP10 (UniProt Q14694). The procedure, abridged: as §1
In another test the target is T6, USP15 (UniProt Q9Y4E8).
T6 sequence (whole entry): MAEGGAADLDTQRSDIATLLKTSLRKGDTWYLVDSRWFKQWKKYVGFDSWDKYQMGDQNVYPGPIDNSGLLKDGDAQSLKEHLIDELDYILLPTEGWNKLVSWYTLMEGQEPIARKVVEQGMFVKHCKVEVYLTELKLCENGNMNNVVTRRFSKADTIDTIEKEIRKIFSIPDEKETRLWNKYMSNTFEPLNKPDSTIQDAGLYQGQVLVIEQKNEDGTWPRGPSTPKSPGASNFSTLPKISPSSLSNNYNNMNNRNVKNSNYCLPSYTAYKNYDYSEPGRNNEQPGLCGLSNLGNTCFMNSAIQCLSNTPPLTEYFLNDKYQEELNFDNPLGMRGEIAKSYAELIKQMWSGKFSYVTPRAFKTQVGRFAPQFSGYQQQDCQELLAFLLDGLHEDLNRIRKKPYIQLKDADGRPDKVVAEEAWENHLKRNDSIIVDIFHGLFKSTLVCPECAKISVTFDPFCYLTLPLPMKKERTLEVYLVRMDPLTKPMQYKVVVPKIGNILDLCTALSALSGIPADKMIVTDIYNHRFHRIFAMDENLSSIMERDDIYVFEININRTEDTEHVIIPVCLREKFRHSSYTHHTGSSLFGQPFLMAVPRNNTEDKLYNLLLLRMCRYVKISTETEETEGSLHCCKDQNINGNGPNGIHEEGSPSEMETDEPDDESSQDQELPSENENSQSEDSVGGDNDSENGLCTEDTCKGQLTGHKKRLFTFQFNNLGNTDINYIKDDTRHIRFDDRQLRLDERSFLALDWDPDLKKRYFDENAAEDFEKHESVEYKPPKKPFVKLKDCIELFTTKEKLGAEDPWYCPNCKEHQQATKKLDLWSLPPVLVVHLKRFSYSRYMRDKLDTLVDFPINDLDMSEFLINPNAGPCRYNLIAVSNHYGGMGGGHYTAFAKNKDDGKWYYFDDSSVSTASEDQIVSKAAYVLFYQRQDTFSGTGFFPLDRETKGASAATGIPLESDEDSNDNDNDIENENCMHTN
The procedure, abridged:
as §1

The target in the next test is USP16 (UniProt Q9Y5T5). The method in brief:
as §1

Chain of USP10 (Q14694 whole entry): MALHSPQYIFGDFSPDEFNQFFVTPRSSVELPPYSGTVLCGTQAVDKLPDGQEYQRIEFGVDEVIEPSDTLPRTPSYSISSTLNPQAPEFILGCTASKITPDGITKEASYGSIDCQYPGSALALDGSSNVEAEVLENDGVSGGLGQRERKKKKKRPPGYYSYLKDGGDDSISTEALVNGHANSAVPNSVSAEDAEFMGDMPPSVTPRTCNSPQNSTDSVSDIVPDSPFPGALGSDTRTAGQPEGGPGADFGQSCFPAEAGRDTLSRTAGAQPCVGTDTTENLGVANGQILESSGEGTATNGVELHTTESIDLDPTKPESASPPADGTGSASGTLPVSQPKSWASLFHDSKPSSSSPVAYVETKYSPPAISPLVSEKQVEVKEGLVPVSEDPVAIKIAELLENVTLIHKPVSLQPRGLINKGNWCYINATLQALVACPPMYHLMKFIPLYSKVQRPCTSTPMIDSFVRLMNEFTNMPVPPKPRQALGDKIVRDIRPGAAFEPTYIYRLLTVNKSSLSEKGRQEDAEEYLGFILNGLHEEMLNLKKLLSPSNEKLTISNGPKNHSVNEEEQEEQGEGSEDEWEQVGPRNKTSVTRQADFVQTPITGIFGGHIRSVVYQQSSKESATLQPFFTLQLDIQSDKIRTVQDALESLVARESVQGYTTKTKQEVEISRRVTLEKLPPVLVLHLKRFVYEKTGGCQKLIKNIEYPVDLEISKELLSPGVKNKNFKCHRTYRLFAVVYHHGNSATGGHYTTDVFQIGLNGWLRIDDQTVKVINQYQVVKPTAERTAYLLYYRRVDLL
Chain of USP16 (Q9Y5T5 whole entry, looked up): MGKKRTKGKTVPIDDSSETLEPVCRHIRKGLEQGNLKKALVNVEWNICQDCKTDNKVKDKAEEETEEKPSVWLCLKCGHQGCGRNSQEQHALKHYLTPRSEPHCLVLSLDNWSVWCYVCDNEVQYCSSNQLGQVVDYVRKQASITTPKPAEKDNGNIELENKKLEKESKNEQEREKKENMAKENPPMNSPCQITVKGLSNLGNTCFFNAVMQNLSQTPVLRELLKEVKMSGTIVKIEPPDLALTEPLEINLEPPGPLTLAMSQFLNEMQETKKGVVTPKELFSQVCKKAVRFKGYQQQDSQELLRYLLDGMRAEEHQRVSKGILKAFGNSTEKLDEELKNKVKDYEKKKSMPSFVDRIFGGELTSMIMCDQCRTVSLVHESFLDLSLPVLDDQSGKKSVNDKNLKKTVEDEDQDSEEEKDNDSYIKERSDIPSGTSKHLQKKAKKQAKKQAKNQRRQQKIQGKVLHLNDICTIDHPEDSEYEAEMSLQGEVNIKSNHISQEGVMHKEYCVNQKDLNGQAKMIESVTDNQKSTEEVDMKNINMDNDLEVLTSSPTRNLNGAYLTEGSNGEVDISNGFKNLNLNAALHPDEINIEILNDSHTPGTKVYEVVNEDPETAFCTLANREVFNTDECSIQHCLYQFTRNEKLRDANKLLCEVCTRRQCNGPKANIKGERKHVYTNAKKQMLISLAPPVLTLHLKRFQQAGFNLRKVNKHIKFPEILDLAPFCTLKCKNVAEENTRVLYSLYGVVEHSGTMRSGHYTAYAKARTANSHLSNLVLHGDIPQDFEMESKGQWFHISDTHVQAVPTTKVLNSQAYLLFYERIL
Chain of UCHL1 (P09936 whole entry, looked up): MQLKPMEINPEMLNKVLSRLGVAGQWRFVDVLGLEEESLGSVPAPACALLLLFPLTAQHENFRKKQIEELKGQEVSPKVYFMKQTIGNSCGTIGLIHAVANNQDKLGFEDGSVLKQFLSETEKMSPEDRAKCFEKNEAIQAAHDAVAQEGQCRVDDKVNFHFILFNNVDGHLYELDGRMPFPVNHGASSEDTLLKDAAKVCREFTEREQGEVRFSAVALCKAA

Regarding `Cn1cc(CN(Cc2ccc(Cl)cc2)C(=O)CCl)cn1`, the “log2 ratio of Biotin-Ahx-Ub-VS probe labelling” value with OTUD6B was -0.0472; with OTUD7B, -0.238; with PRPF8, 0.208; with PSMD7 it was 0.0391; in the test with UCHL1, -0.602; with UCHL3, 0.113. For the same compound, the “log2 ratio of Biotin-Ahx-Ub-VS probe labelling” value with UCHL5 was -0.221; with USP10, -0.0261; with USP15 it was -0.272; with USP16, -1.17 (active).
